Screens (PubChem)
HepG2 tox – kills HepG2 cells in TGF-b inhibitor counter-screen | HepG2 CAGA-GFP viability, ATP luminescence, 18 h | Potency, µM (series often up to 46.1 µM), for the others: at the highest dose activity change, negative = cytotoxicity, hits mostly cytotoxic | actives 0.76% (n = 410,000) | AID 588856; also: potency is read from the fitted curve at half-maximal effect
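CellTiter-Glo luminescence gave cytotoxicity after 18 hours at 37 degrees C. The cells were HepG2 CAGA-GFP in 1% FBS DMEM, stimulated with 500 pg/mL TGF-beta after compound addition. %Activity was normalised to no-cell wells (complete cell-killing) and DMSO (no toxicity), and curves were fitted and classified.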
DT40 TDP1 CPT – growth inhibition of DT40 Tdp1-/-;hTDP1 cells with camptothecin (screen for TDP1 inhibitors). chicken DT40 Tdp1-/-;hTDP1 cells + 20 nM CPT, ATP luminescence, 48 h. Potency, µM (top dose mostly 46.2 µM), for the others: top-dose activity change, negative = growth inhibition, actives largely listed as inhibitors. actives 12% (n = 420,000); also: potency is read from the fitted curve at half-maximal effect; % is scaled to controls: 0 for no effect and ±100 for the full control effect; nearly all actives have a fitted effect of over 55% in size
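Chicken DT40 Tdp1-/- cells complemented with human TDP1, 400 cells/well, exposed to compounds plus 20 nM camptothecin for at least 48 h at 37 C; viability read as ATP content by CellTiter-Glo luminescence.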
TGFb inhibitor – inhibitors of TGF-b signaling. actives 1.2% (n = 410,000). HepG2 CAGA-GFP TGF-b/SMAD3 reporter, GFP fluorescence, 18 h; TGF-beta stimulated, 500 pg/mL final. AID 588855. Potency, µM (top dose mostly 46.1 µM), for inactives: top-dose activity, negative = inhibition, actives largely listed as inhibitors; also: potency is read from the fitted curve at half-maximal effect; % is scaled to controls: 0 for no effect and ±100 for the full control effect; nearly all actives have a fitted effect of over 65% in size
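Cell-based qHTS in HEPG2 carrying a CAGA-GFP Smad reporter; compounds added before 500 pg/mL final TGF-beta, 18 h incubation at 37 degrees C, GFP fluorescence quantified per cell by imaging cytometry.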
IL-1B inflam inh – inflammasome signaling inhibition, IL-1 beta readout; THP-1 LPS/ATP IL-1B secretion, AlphaLISA, 16 h; hits give low values; activity change, % at 57.5 µM; actives 4.7% (n = 360,000); AID 743279; in the data active = activity change below about -50%; inconclusive = mostly about -30% to -49%; also: % is scaled to controls: 0 for no effect and ±100 for the full control effect
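THP-1 cells pretreated 1 hr with compounds (up to 57.5 uM final), then stimulated with LPS (250 ng/mL final) plus ATP (1.25 mM final); secreted IL-1B measured by AlphaLISA after 16 hr, decreased signal indicating inhibition.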
DT40 TDP1 no CPT – qHTS for Inhibitors of human tyrosyl-DNA phosphodiesterase 1 (TDP1): qHTS in cells in absence of CPT; DT40 Tdp1-/- hTDP1 cells, no CPT, ATP luminescence, 48 h; Potency, µM (highest dose often 46.2 µM), without a hit: at the highest dose activity change, negative = growth inhibition, actives largely listed as inhibitors; actives 15% (n = 420,000); also: potency is read from the fitted curve at half-maximal effect; % is scaled to controls: 0 for no effect and ±100 for the full control effect; nearly all actives have a fitted effect of over 55% in size
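Growth kinetics read by CellTiter-Glo luminescence after ≥48 hr at 37 °C. Cells: DT40 Tdp1-/- stably carrying human TDP1, 400 per well, compound exposure in the absence of CPT (DMSO vehicle).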
TDP1 block – inhibitors of human tyrosyl-DNA phosphodiesterase TDP1 | Q9NUW8 | recombinant TDP1, AlphaScreen DNA substrate cleavage | Potency, µM (titrated, usually from 130 µM), for inactives: at the highest dose activity change, negative = inhibition, usual class: inhibitors | actives 0.28% (n = 350,000); also: potency is read from the fitted curve at half-maximal effect; % is scaled to controls: 0 for no effect and ±100 for the full control effect; nearly all actives have a fitted effect of over 40% in size
Target sequence (Q9NUW8 whole entry, looked up): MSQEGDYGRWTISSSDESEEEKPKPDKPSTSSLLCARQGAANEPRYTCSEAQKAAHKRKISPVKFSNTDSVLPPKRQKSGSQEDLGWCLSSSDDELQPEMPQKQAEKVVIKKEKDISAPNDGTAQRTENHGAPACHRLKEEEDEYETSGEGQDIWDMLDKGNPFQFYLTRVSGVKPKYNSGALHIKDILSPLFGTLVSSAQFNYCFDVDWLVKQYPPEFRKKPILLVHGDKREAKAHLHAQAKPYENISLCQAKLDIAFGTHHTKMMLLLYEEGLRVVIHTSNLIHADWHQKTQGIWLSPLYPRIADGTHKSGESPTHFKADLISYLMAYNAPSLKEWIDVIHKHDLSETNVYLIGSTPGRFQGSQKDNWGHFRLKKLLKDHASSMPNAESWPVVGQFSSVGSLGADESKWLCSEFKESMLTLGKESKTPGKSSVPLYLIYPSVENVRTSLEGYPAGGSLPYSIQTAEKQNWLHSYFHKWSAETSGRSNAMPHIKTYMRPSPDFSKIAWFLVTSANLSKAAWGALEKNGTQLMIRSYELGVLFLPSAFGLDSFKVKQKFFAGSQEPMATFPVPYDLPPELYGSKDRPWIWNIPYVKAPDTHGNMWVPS
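Recombinant E. coli-expressed Tdp1 (1 nM) preincubated with compound 15 min at RT, then 5'-biotin/3'-phosphotyrosine-FITC DNA substrate (15 nM) added for 5 min. AlphaScreen beads (10 ug/ml) added, 10 min RT; tyrosine-FITC cleavage read as signal loss.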
Active calls of the source: *; ? = inconclusive; . = no result shown; [ ] = another dose, or the depositor's remark. In the library only some 19% were active in any assay of this set; here they are far more common. Unless noted, calls follow the shape of the dose curve; as a rule, active = well fitted curve in the direction sought with a large enough effect; inconclusive = small, poorly fitted or top-dose-only effect, or another doubt; inactive = no such curve, though single readings can be large; an effect the other way counts as inactive or inconclusive.

SMILES | HepG2 tox | DT40 TDP1 CPT | TGFb inhibitor | IL-1B inflam inh | DT40 TDP1 no CPT | TDP1 block
CCC/C(=C1/c2ccccc2C(=O)N1c1ccccc1)c1ccc2c(c1)OCCO2 | -1% | ? | ? | 34 | -28% | 3%
CC(=O)Oc1c(Cl)cc(Cl)cc1/C=C/c1ccc2ccccc2n1 | -90% | ? | 0% | -66* | -6% | ?
Cc1ccc2c(Br)cc(Br)c(O)c2n1 | . | 7.5µM* | . | . | 8.4µM* | 6%
CC(C)CNS(=O)(=O)c1ccc(CCC(=O)Nc2cc(Cl)ccc2Oc2ccccc2)cc1 | -19% | ? | -2% | ? | ? | 3%
CCn1c(SCC(=O)NC2CCCCC2)nnc1-c1cccs1 | 2% | 1% | -9% | 0 | -16% | 7%
COc1ccccc1NC(=O)Cn1nnc(-c2ccccc2NC(=O)c2cccs2)n1 | -8% | ? | 2% | -16 | 21µM* | 4%
CC(C)c1ccc(COc2ccc(C(=O)N3CCOCC3)cc2)cc1 | -30% | ? | -7% | -6 | 23µM* | -5%
CN(C)c1cc(-c2ccc(Br)cc2)oc(=O)c1Cl | -19% | -3% | 2% | -51* | ? | -1%
COc1cc(C2SCC(=O)N2c2nnc(C34CC5CC(CC(C5)C3)C4)s2)cc(OC)c1OC (stereo unspecified) | 0% | 18µM* | 2% | -55* | ? | 6%
CCOc1ccc(N(CC)S(=O)(=O)N2CCCC(C(=O)Nc3cc(Cl)ccc3C)C2)cc1 (stereo unspecified) | -24% | 21µM* | -25% | . | 16µM* | 8%
CCc1nn2c(=O)cc(COC(=O)Cc3ccccc3)nc2s1 | 4% | ? | -57% | . | 1% | 6%
COCCNc1ncnc2c1cnn2Cc1ccc(Cl)cc1 | 4% | ? | 9% | -18 | ? | 3%
O=C(C[C@@H]1C/C=C\CCC(=O)OC[C@@H]2CCCN2C1=O)N[C@@H](CO)Cc1ccccc1 | -1% | -10% | 0% | 6 | 11% | 0%
CN(Cc1ccccc1)C(=O)c1cccc(NC(=O)Cc2ccc(NC(=O)C3CCN(C(=O)CCc4ccccc4)CC3)cc2)c1 | -13% | ? | ? | -3 | 16µM* | .
COc1cc2oc(=O)ccc2cc1O | . | . | . | . | . | 6%
CC1(C)Cc2c(sc3c2c(=N)n(Cc2ccco2)c(=O)n3CC(=O)Nc2ccc(Cl)cc2)CO1 | -14% | ? | 11% | -80* | ? | 5%
Cc1cccc(-c2noc(CCCC(=O)NC3CCCC3)n2)c1 | 7% | ? | 8% | 27 | ? | .
CCOC(=O)c1c(C)cc(=O)oc1C | -3% | 1% | -2% | 4 | -7% | 4%
Cc1ccc(-c2c[n+](CC(=O)c3ccc(Br)cc3)c3n2CCCCC3)cc1 | -22% | 1.5µM* | -27% | -95* | 1.6µM* | 7%
Cc1ccc(C(NC(=O)C2CCN(CCOc3ccccc3)CC2)c2ccccn2)cc1 (stereo unspecified) | -20% | ? | -2% | -55* | ? | .
COc1cccc(/C=N/NC(=O)CNC(=O)c2cccnc2)c1O | 0% | -103% | 0% | 128 | 7.3µM* | .
O=C(OCC#CCSc1nnc(-c2cccs2)o1)c1ccc(F)cc1 | . | . | . | . | . | -14%
Cc1ccc(Cl)cc1NC(=O)Nc1cccc(OCc2cc(=O)n3ccccc3n2)c1 | -9% | 10% | ? | . | -7% | 0%
Cc1ccc(C(=O)NCC(c2ccco2)N2CCc3ccccc32)cc1 (stereo unspecified) | -25% | 10µM* | -7% | ? | 13µM* | 6%[0.505 µM]
O=C(/C=C/c1cccs1)c1cc(F)ccc1OC(=O)N1CCOCC1 | -29% | 23µM* | 10% | -54* | ? | .
SMILES | HepG2 tox | DT40 TDP1 CPT | TGFb inhibitor | IL-1B inflam inh | DT40 TDP1 no CPT | TDP1 block
COc1ccc(C(=O)NCCn2ccc3ccccc32)cc1 | 3% | ? | -12% | -16 | ? | 6%
COc1ccc(-c2cc(C(=O)NCCCn3ccnc3)c3ccccc3n2)c(OC)c1 | 14% | 2% | 22% | -4 | -24% | 5%
O=[N+]([O-])c1cccc(C2=N[C@@H](Cc3ccccc3)CO2)c1 | . | . | . | . | . | 10%[234 µM]
O=C(O)Cn1c(SCCOc2ccccc2F)nc2ccccc21 | 7% | ? | 11% | 12 | 16µM* | 2%
CCCCNC(=O)c1cnc2sc(N3CCCCCC3)nn2c1=O | -28% | ? | ? | . | ? | 8%
CCN(C[C@H]1N[C@@](Cc2ccccc2)(C(=O)OC)[C@H]2C(=O)N(C)C(=O)[C@@H]12)S(=O)(=O)c1ccc(C(C)(C)C)cc1 | 6% | ? | -2% | 11 | 18µM* | 2%
O=C1N[C@H](Cc2ccccc2)COC(=O)[C@@H](Cc2ccc(F)cc2)CC/C=C/C[C@H]1CC(=O)N(CCO)Cc1ccccc1 | -6% | 18µM* | ? | ? | ? | 2%
O=C(Nc1ccc2nc(SCC(=O)N3CCCC3)sc2c1)c1ccccc1F | -22% | 16µM* | 0% | . | 16µM* | 6%
COc1cccc(N2C(=O)CSC23C(=O)N(Cc2ccccc2F)c2ccccc23)c1 (stereo unspecified) | -17% | . | -8% | . | . | 6%
COc1ccc(-c2cc(C(=O)N/N=C(\C)c3cccnc3)c3cc(C)ccc3n2)cc1OC | -53% | 8.2µM* | ? | -22 | 1.2µM* | 4%
O=S(=O)(Cc1ccccc1)N(O)c1ccccc1 | -1% | 21µM* | 2% | -63* | 23µM* | 12%
C=CCNc1oc(-c2ccc(OC)cc2)nc1C#N | -12% | 16µM* | 34% | -22 | ? | 3%
Cc1cc(C)cc(OCC(=O)OCC(=O)c2cc(C)n(C3CC3)c2C)c1 | -39% | 5% | -6% | -14 | -4% | 3%[56.1 µM]
